The source made the active and inactive calls. Unless noted, how the calls were made is not given here.

From PubChem BioAssay come the findings set out here.

The nature of test [1]: HepG2 liver cancer cell viability effects, profiling panel, resazurin fluorescence, 24 h, PK04 Diversity Set (AID 1172). Further: test concentration not given here. Conditions: higher = more signal. In general terms: Resazurin is reduced to fluorescent resorufin, in cell work by metabolically active cells.
Test [2] can be described thus: basal S. cerevisiae growth modulation, no modifier, primary screen, OD600, strain BY4716, 24 h, basal condition (AID 1173). The note with it: OD600, 24 h, higher = more signal, called active from +8 up or from −8 down.
Test [3] can be described thus: MM1S myeloma cell viability, profiling panel, resazurin fluorescence, basal, 24 h, PK04 Diversity Set (AID 1174).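 Further: MM1S multiple myeloma cell line; test concentration not given here.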 Conditions: higher = more signal, called active from +8 up or from −8 down.
In test [4] the target is Dihydroorotate dehydrogenase (quinone), mitochondrial (Plasmodium falciparum (isolate 3D7)) (UniProt Q08210). Nature of the test: PfDHODH enzyme inhibitors, primary screen, biochemical, C-terminal His tag, absorbance 600 nm (AID 1175).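 Further: recombinant parasite enzyme with a five histidine tag at its C terminus; test concentration not given here.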 The note with it: DCIP absorbance 600 nm, higher = more signal, called active from +8 up or from −8 down.
Test [5] in a line: P. aeruginosa biofilm formation inhibitors, primary screen, strain PAO1, LB-PBS medium, absorbance 600 nm (AID 1176). Further: test concentration not given here. Conditions: P. aeruginosa PAO1 growth/biofilm, A600, 12 h; higher = more signal.
Test [6] in a line: S. cerevisiae RM11-1a growth modifiers, primary screen, strain RM11-1a, OD600, basal, 24 h (AID 1177).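 Further: cultures grown under basal conditions with no added stressor; test concentration not given here.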 The note with it: OD600, 24 h, higher = more signal, called active from +8 up or from −8 down.
Test [7] is described as follows: E. coli acrAB mutant growth effects, primary screen, E. coli filamentation inducers, strain DRC39, OD650, 24 h (AID 1178).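 Further: growth measured as culture turbidity by optical density at 650 nm; test concentration not given here.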 The note with it: higher = more signal, called active from +8 up or from −8 down.
Test [8] is described as follows: E. coli acrAB mutant growth effects, primary screen, E. coli filamentation inducers, strain DRC39, OD650, 48 h (AID 1179).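 Further: screen aims at cell division blockers that make cells filament.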 Conditions: E. coli DRC39 delta-acrAB growth, higher = more signal, called active from +8 up or from −8 down.
Test [9] in a line: RPMI8226 myeloma cell viability, profiling panel, resazurin fluorescence, basal, 24 h, PK04 Diversity Set (AID 1180).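 Further: RPMI8826 multiple myeloma cell line at 5000 cells per well; test concentration not given here.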 The note with it: higher = more signal.
Test [10] deals with E3 ubiquitin-protein ligase XIAP (Homo sapiens) (UniProt P98170). Nature of the test: XIAP binders, primary screen, biophysical, small-molecule microarray, fluorescence 635 nm (AID 1181).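 Further: score merges 667 nm emission and signal to noise over triplicate slides.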 Conditions: small-molecule microarray binding, higher = more signal.
E3 ubiquitin-protein ligase XIAP (Homo sapiens), sequence (P98170 whole entry, looked up): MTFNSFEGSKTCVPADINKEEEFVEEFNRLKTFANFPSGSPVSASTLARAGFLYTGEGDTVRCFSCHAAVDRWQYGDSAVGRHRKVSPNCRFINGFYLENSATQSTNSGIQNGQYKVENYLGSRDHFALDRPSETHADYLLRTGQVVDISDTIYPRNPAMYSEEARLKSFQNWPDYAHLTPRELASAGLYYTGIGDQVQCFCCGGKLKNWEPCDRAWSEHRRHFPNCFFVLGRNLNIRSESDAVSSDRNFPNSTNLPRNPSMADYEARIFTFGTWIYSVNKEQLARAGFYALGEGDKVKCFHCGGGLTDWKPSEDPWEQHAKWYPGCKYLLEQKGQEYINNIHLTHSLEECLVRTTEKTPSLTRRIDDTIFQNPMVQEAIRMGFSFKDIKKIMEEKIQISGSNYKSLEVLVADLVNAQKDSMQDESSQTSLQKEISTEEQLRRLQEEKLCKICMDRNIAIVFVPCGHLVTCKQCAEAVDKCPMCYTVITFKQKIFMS

Dihydroorotate dehydrogenase (quinone), mitochondrial (Plasmodium falciparum (isolate 3D7)), sequence (Q08210 whole entry, looked up): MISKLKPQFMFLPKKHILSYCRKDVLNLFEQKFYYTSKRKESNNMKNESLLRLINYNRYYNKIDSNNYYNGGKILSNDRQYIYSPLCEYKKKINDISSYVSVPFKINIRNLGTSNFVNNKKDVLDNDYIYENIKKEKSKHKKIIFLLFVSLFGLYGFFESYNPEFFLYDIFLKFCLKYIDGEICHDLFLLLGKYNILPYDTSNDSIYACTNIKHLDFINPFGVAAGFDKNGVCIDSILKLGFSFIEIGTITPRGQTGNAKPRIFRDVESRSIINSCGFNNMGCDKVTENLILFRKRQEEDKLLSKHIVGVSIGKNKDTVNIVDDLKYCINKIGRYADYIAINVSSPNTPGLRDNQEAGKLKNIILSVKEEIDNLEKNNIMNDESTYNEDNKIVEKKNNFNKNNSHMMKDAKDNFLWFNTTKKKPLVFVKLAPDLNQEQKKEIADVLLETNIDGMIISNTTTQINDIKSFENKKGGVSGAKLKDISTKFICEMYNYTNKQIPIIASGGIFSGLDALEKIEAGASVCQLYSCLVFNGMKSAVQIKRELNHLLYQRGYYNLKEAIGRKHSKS

For the compound `O=c1cccc(-c2ccccc2)o1`, the z-score in test [1] is 0.123; in test [2], -5.07 (inactive); in test [3], 0.0841 (inactive); in test [5], 0.421 (inactive); in test [6] it was 0.434 (inactive); in [7], -0.438 (inactive). Besides, the values for the z-score in [8] and in [9] were 0.0997 (inactive) and -0.156, respectively. Further, the composite z-score was -0.403 (inactive) in test [4] and 0.045 in [10].

Take `CCCC[C@@H]1C[C@H]1[C@@H](NC(=O)c1ccco1)c1ccccc1`: the z-score in test [1] was 1.39; in test [2], -3.05 (inactive); in test [3] it was 0.757 (inactive); in test [5], -0.195 (inactive); in test [6], 0.586 (inactive); in test [7], -0.9 (inactive). For the same compound, the z-score was -0.569 (inactive) in test [8] and 0.0092 in test [9]. Further, the composite z-score is -1.19 (inactive) in test [4] and 0.171 in test [10].

Take `Cc1ccc(N2C(=O)c3ccccc3[C@](C)(C(=O)NCCN3CCOCC3)[C@@H]2c2ccc(CO)cc2)nc1`: the z-score is -0.946 in test [1]; -0.574 (inactive) in test [2]; 0.438 (inactive) in test [3]; 0.31 (inactive) in [5]; 0.548 (inactive) in test [6]; -0.0943 (inactive) in test [7]. Also, the z-score in test [8] was -0.126 (inactive); in test [9], 0.274. Besides, the composite z-score in test [4] is 0.255 (inactive); in [10], 0.086.

On to `COc1ccc([Si](C)(C)[C@H]2[C@H](CC(=O)N(CCO)Cc3ccccc3)O[C@@]3(C(=O)N(Cc4cccc(N5C(=O)c6cccc7cccc5c67)c4)c4ccccc43)[C@@H]2C)cc1`, for which the z-score in [1] was -0.101; in [2], 0.476 (inactive); in [3] it was -3.19 (inactive); in test [5] it was 1.98 (inactive); in [6] it was 0.768 (inactive); in test [7] it was 0.67 (inactive). For the same compound, the z-score is 0.865 (inactive) in [8] and -2.93 in [9]. In addition, the composite z-score was -2.98 (inactive) in [4] and 0.0564 in test [10].

`CC(C)(C)OC(=O)CC[C@@]1(C(N)=O)N=C(c2ccc(OCCCO)cc2)O[C@@H]1c1ccccc1N=[N+]=[N-]`: the z-score in [1] was 0.55; in [2] it was -0.231 (inactive); in test [3], -0.134 (inactive); in test [5], -0.18 (inactive); in test [6], 0.045 (inactive); in test [7], 0.397 (inactive). For the same compound, the z-score was 0.529 (inactive) in [8] and 0.288 in test [9]. Moreover, the results for the composite z-score in test [4] and in test [10] were 0.974 (inactive) and 0.0908, respectively.

Take `CC(C)NC(=O)[C@@H]1c2ccccc2C(=O)N(C2CCCCC2)[C@H]1c1ccc(CO)cc1`: the z-score in test [1] was -0.208; in [2], -0.63 (inactive); in test [3], -0.569 (inactive); in test [5], 0.36 (inactive); in test [6] it was 0.052 (inactive); in [7] it was 0.126 (inactive). In addition, the z-score in test [8] was -0.0549 (inactive); in test [9], -0.374. In addition, the composite z-score in test [4] is -0.131 (inactive); in [10] it was 0.0124.

Regarding `CCCC[C@@H]1C[C@H]1[C@@H](NC(=O)c1ccccc1)c1ccccc1`, the z-score in [1] is 0.237; in test [2], 1.21 (inactive); in test [3], -0.694 (inactive); in test [5], -0.471 (inactive); in test [6], 0.601 (inactive); in test [7], 0.104 (inactive). The figures for the z-score in test [8] and in test [9] were 0.233 (inactive) and -1.07, respectively. The composite z-score in test [4] is -0.113 (inactive); in [10], -0.0289.

For the compound `[N-]=[N+]=NCc1ccccc1C[C@]1(C(=O)NCc2ccccc2)COC(c2ccc(OCCCO)cc2)=N1`, the z-score was -1.89 in test [1]; 1.55 (inactive) in [2]; -5.64 (inactive) in test [3]; 0.385 (inactive) in test [5]; 3.06 (inactive) in [6]; 1.45 (inactive) in test [7]. The z-score in test [8] is 0.376 (inactive); in test [9], -4.15. Moreover, the composite z-score was 1.1 (inactive) in test [4] and 0.488 in test [10].

As for `C=CCN1C(=O)[C@@]2(O[C@@H](CCO)[C@H]([Si](C)(C)c3ccc(OC)cc3)[C@H]2C)c2cc(NC(C)=O)ccc21`, the z-score was -0.865 in test [1]; -1.47 (inactive) in [2]; -1.6 (inactive) in test [3]; -0.188 (inactive) in test [5]; 1.48 (inactive) in test [6]; 0.166 (inactive) in [7]. In addition, the z-score in test [8] was 0.121 (inactive); in test [9], -1.43. For the same compound, the composite z-score is -1.13 (inactive) in [4] and 0.436 in [10].

For the compound `CC(C)C(O)C1C=CC2C(=O)N(C)C(=O)C2N1N1CCCCC1` (stereo not given), the z-score in test [1] is -0.401; in test [2] it was 0.717 (inactive); in test [3], -0.82 (inactive); in test [5] it was 0.916 (inactive); in [6], 0.0471 (inactive); in test [7], -0.754 (inactive). The z-score was -0.837 (inactive) in test [8] and -0.323 in test [9]. Besides, the composite z-score in test [4] was -0.0607 (inactive); in [10], -0.0448.

For `O=C1O[C@@H](c2ccccc2)[C@@H](c2ccccc2)N2[C@@H](c3ccc(O)cc3)[C@]3(C(=O)Nc4ccc(C#CCCO)cc43)[C@@H](C(=O)N3CCCCCCC3)[C@H]12`, the z-score in [1] was -0.348; in [2] it was 0.176 (inactive); in test [3], -0.161 (inactive); in test [5], 1.01 (inactive); in test [6] it was 0.524 (inactive); in test [7], 0.0109 (inactive). For the same compound, the z-score in test [8] was -0.787 (inactive); in [9] it was -0.53. Besides, the figures for the composite z-score in test [4] and in [10] were 1.29 (inactive) and 0.567, respectively.
